The other results are listed elsewhere or left out. Values without a mark were called inactive. No stated cut-off is given here; in the data, active means inhibition above about 50%; inactive means the rest.
Molecular target: Apelin receptor (Homo sapiens) (UniProt P35414)
Assay: apelin receptor inhibitors, beta-arrestin readout – cell-based, luminescence, single concentration, uHTS hits, confirmation (AID 2766)
Conditions: APJ beta-arrestin recruitment, antagonist mode, at 20 µM, stronger effect = higher value

Sequence of Apelin receptor (Homo sapiens) (P35414 whole entry, looked up): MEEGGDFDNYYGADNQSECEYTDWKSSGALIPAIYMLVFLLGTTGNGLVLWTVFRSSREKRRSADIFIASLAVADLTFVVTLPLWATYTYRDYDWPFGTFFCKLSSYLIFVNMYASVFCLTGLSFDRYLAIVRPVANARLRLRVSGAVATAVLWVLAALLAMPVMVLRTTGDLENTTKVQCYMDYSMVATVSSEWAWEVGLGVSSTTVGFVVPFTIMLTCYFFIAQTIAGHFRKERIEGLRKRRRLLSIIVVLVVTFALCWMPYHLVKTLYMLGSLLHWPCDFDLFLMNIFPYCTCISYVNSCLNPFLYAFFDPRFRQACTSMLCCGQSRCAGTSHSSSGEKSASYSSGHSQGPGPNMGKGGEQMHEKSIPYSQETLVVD

## CCOC(=O)c1c(N)n(Cc2ccccc2)c2nc3ccccc3nc12
  inhibition: 35%

Reference: PubChem BioAssay AID2766 (Sanford-Burnham Center for Chemical Genomics, 2010)
